This is part of a sample that, as a whole, favours compounds with a hit. Of some 83,000 tested, about 20% had one in any assay.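 Assay: single dose, 48 h. Readout: percent growth (0 = no net growth; negative = cell death). Active: <10.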 Values without a mark were called inactive. Activity calls are given as the source filed them.

Test systems include HCT-15 colon; HT29 colon; SNB-75 CNS; SNB-19 CNS; U251 CNS; PC-3 prostate; SK-MEL-5 melanoma; UACC-62 melanoma; LOX IMVI melanoma; SK-MEL-28 melanoma.
Common to all, as to assay: NCI-60 one-dose screen, 48 h (100 = growth as untreated, 0 = no growth, -100 = all killed)
Common to all, as to conditions: 10 µM unless noted

Turning to `COc1ccc(Cl)cc1NC(=O)C(Br)C(Br)C(=O)O` (stereo not given), the growth in the test on HCT-15 colon was 67.5%; with HT29 colon, 108%; in the test with SNB-75 CNS it was 103%; in the test on SNB-19 CNS, 122%; in the test with U251 CNS, 49.9%; in the test with PC-3 prostate, 56.3%. Also, the growth in the test with SK-MEL-5 melanoma was -82.2% (active); in the test on UACC-62 melanoma, 7.23% (active); with LOX IMVI melanoma it was -69.8% (active); in the test on SK-MEL-28 melanoma, 60.1%.
Regarding `CC1O[C@@H](OC2[C@H](OC(=O)/C=C/c3ccc(O)c(O)c3)C(COC3O[C@H](C)C(O)C(O)[C@@H]3O)O[C@@H](OCCc3ccc(O)c(O)c3)[C@H]2O)[C@@H](O)C(O)[C@H]1O` (stereo not given in full), the growth with HCT-15 colon is 100%; with HT29 colon, 100%; in the test on SNB-75 CNS, 85.7%; in the test with SNB-19 CNS, 107%; in the test with U251 CNS, 99.4%; in the test on PC-3 prostate, 99.9%. For the same compound, the growth in the test on SK-MEL-5 melanoma is 103%; in the test on UACC-62 melanoma it was 101%; in the test on LOX IMVI melanoma, 102%; in the test with SK-MEL-28 melanoma, 110%.
Take `COc1cccc(C(=O)NCCNc2cc(-c3cn(-c4ccccc4)nc3-c3cccc(OC)c3)ccn2)c1`: the growth was 41.8% in the test with HCT-15 colon; 22.6% in the test on HT29 colon; 74.5% in the test with SNB-75 CNS; 78% in the test on SNB-19 CNS; 48.4% in the test with U251 CNS; 25.4% in the test on PC-3 prostate. Moreover, the growth in the test with SK-MEL-5 melanoma was 39.3%; in the test with UACC-62 melanoma, 55.1%; in the test on LOX IMVI melanoma it was 62.1%; with SK-MEL-28 melanoma it was 80.2%.
For `COc1cc2nc(Cl)nc(Nc3ccc(S(=O)(=O)Nc4nccs4)cc3)c2cc1OC`, the growth in the test with HCT-15 colon was 96.3%; in the test with HT29 colon, 117%; in the test on SNB-75 CNS it was 87.1%; with SNB-19 CNS, 102%; in the test on U251 CNS, 96.3%; with PC-3 prostate it was 91.6%. Further, the growth in the test with SK-MEL-5 melanoma is 102%; in the test on UACC-62 melanoma, 96%; in the test with LOX IMVI melanoma, 86.5%; with SK-MEL-28 melanoma, 115%.
In the case of `N#Cc1c(N)nc2c(C#N)c(NC(=O)c3ccccc3)nn2c1-c1ccccc1`, the growth in the test on HCT-15 colon is 81.2%; with HT29 colon it was 99%; in the test with SNB-75 CNS it was 83%; in the test with SNB-19 CNS, 89.6%; in the test with U251 CNS it was 106%; in the test with PC-3 prostate, 75.7%. The growth with SK-MEL-5 melanoma was 78.4%; with UACC-62 melanoma it was 91.2%; with LOX IMVI melanoma, 86.3%; in the test on SK-MEL-28 melanoma, 103%.
For the compound `COc1ccc2nc(NNC(=O)c3cnccn3)c3cccn3c2c1`, the growth with HCT-15 colon is -19.5% (active); in the test on HT29 colon, 10%; in the test with SNB-75 CNS, 25.3%; with SNB-19 CNS, 6.9% (active); with U251 CNS, 0.414% (active); with PC-3 prostate, 16.5%. For the same compound, the growth in the test with SK-MEL-5 melanoma was 0.958% (active); in the test on UACC-62 melanoma, -34.2% (active); with LOX IMVI melanoma it was -36.3% (active); in the test with SK-MEL-28 melanoma, 11.7%.
For `Oc1ccc(CN2CCC(N3CCOCC3)CC2)c2cccnc12`, the growth in the test on HCT-15 colon is 17.7%; in the test with HT29 colon, 103%; in the test with SNB-75 CNS, 32%; in the test with SNB-19 CNS it was 17.6%; with U251 CNS it was 16.9%; in the test with PC-3 prostate, 15.3%. Further, the growth was -45.8% (active) with SK-MEL-5 melanoma, 12.9% in the test on UACC-62 melanoma, 15.2% in the test on LOX IMVI melanoma and 39.5% in the test on SK-MEL-28 melanoma.
On to `CCN1CCN(c2nc(C)cc(NCc3cc(Nc4ccnc5cc(Cl)ccc45)ccc3F)n2)CC1`, for which the growth with HCT-15 colon was -24.2% (active); with HT29 colon it was -12.6% (active); in the test with SNB-75 CNS, -34.7% (active); in the test on SNB-19 CNS, 34.7%; in the test with U251 CNS, -27.2% (active); in the test with PC-3 prostate, 19.5%. Moreover, the growth in the test with SK-MEL-5 melanoma was -96.4% (active); with UACC-62 melanoma, -49.8% (active); in the test with LOX IMVI melanoma, -81.5% (active); in the test with SK-MEL-28 melanoma, -80.3% (active).
Consider `COc1cccc(Nc2nccc(Nc3ccc4[nH]ncc4c3)n2)c1`, for which the growth in the test on HCT-15 colon was -26.6% (active); in the test with HT29 colon, -58.3% (active); with SNB-75 CNS it was 30.3%; in the test with SNB-19 CNS, 24.1%; in the test with U251 CNS, -93.7% (active); in the test with PC-3 prostate, -81.2% (active). Moreover, the growth in the test on SK-MEL-5 melanoma was -83.6% (active); with UACC-62 melanoma, -56.7% (active); in the test with LOX IMVI melanoma it was -66.9% (active); in the test with SK-MEL-28 melanoma, -42.6% (active).
As for `Cc1occc1-c1n[nH]c(=S)n1N1C(=O)CSC1=S`, the growth with HCT-15 colon is 101%; with HT29 colon, 105%; with SNB-75 CNS, 80.9%; in the test on SNB-19 CNS, 97%; with U251 CNS, 100%; with PC-3 prostate, 97.2%. In addition, the growth is 101% in the test with SK-MEL-5 melanoma, 91.4% in the test on UACC-62 melanoma, 94.1% with LOX IMVI melanoma and 106% in the test on SK-MEL-28 melanoma.
In the case of `O=C(Nc1ccccc1Cl)Oc1ccc(-c2ccccc2)cc1`, the growth was 104% in the test with HCT-15 colon; 103% in the test on HT29 colon; 84.2% with SNB-75 CNS; 98.4% in the test on SNB-19 CNS; 112% in the test on U251 CNS; 99.8% with PC-3 prostate. The growth in the test with SK-MEL-5 melanoma was 99.9%; with UACC-62 melanoma it was 89%; with LOX IMVI melanoma it was 106%; with SK-MEL-28 melanoma it was 151%.
With `COc1cccc(-c2nn(-c3ccccc3)cc2-c2ccnc(NCCNC(=O)c3ccccc3)c2)c1`, the growth was 50.5% in the test with HCT-15 colon; 15.9% in the test with HT29 colon; 71.1% in the test with SNB-75 CNS; 72.3% in the test with SNB-19 CNS; 47.9% in the test on U251 CNS; 37.7% with PC-3 prostate. For the same compound, the growth in the test with SK-MEL-5 melanoma is 34.5%; in the test with UACC-62 melanoma, 57.2%; in the test on LOX IMVI melanoma it was 68.7%; with SK-MEL-28 melanoma it was 88.3%.
With `Cc1ccc(C(=O)CSc2nc(-c3ccc(Br)cc3)c(C#N)c(=O)[nH]2)cc1`, the growth with HCT-15 colon was 105%; with HT29 colon, 93.9%; in the test on SNB-75 CNS, 64.5%; with SNB-19 CNS it was 96.7%; in the test on U251 CNS it was 105%; with PC-3 prostate, 90.9%. For the same compound, the growth was 97.2% in the test with SK-MEL-5 melanoma, 97.1% in the test on UACC-62 melanoma, 98% with LOX IMVI melanoma and 101% in the test with SK-MEL-28 melanoma.
For `CCN(CC)CCCC(C)Nc1c2ccc(Cl)cc2nc2ccc(O)cc12` (stereo not given), the growth in the test on HCT-15 colon was 42.3%; in the test on HT29 colon it was 48.2%; in the test on SNB-75 CNS, 35.3%; in the test on SNB-19 CNS, 44.8%; with U251 CNS it was 32.5%; in the test with PC-3 prostate it was 48.7%. Moreover, the growth was 34.7% in the test on SK-MEL-5 melanoma, 82.3% in the test with UACC-62 melanoma, 0.124% (active) in the test with LOX IMVI melanoma and 57.5% with SK-MEL-28 melanoma.

The record behind these values is PubChem BioAssay (NCI).
